Test results published in PubChem BioAssay.
The source made the active and inactive calls.

Assays:
Albumin (Bos taurus) = Albumin (Bos taurus) (UniProt P02769); test: bovine serum albumin binders on microarray, profiling panel, artefact control for SMM control protein annotation, biochemical, small-molecule microarray, Alexa647 label, 635/667 nm fluorescence (AID 1118); conditions: BSA-A647 binding, fluorescence 635 nm, higher = more signal;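 also: score merges 667 nm emission intensity and signal-to-noise per printed compound spot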
[1] = small-molecule microarray binders of probe aXIP, primary screen, biochemical, NeuroSMM set, 635/667 nm fluorescence (AID 1119); conditions: higher = more signal, called active from +8 up or from −8 down;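 also: probe is the protein aXip251-270 applied at 1 µg/mL to compound-printed slides; binding of probe to printed compounds measured as 667 nm fluorescence plus signal to noise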
[2] = small-molecule binders of probe aNOTCH3, primary screen, biochemical, small-molecule microarray, 635/667 nm fluorescence (AID 1120); conditions: higher = more signal;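 also: probe is a biotin-tagged antibody raised against NOTCH3 rather than NOTCH3 protein; score merges spot fluorescence near 667 nm with spot signal to noise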
[3] = small-molecule binders of probe aNOTCH2, primary screen, biochemical, small-molecule microarray, 635/667 nm fluorescence (AID 1121); conditions: higher = more signal;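 also: score merges feature fluorescence read at 667 nm with its signal to noise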
[4] = biological target: Carbonic anhydrase 2 (Homo sapiens) (UniProt P00918); test: CAII small-molecule binders, profiling panel, biochemical, small-molecule microarray, Alexa647-labelled CAII (AID 1122); conditions: CAII-A647 binding fluorescence, higher = more signal
[5] = COS7 lysate on small-molecule microarray, probe aHis, 635 nm (AID 1123); conditions: COS7 cell lysate, fluorescence, higher = more signal;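 also: z-score combines 667nm fluorescence intensity with signal-to-noise per printed compound spot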
[6] = compound binding in COS7 lysate, probe aLAP1, primary screen, cell lysate, small-molecule microarray (AID 1124); conditions: probe aLAP1, fluorescence, higher = more signal;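 also: lysate comes from COS7 cells expressing LAP1 and is applied at 0.3 µg/mL; score merges spot fluorescence near 667 nm with signal-to-noise over triplicate slides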
Sam68 (KHDRBS1) = test: Sam68 small-molecule binders, primary screen, biochemical, small-molecule microarray, 635 nm fluorescence (AID 1125); conditions: small-molecule microarray binding, higher = more signal;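 also: score merges 667 nm channel intensity with signal to noise over triplicate slides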
[7] = system: Chordin-like protein 2 (CHRDL2); test: CHRDL2 small-molecule binders, primary screen, biochemical, small-molecule microarray, 635 nm fluorescence (AID 1126); conditions: small-molecule microarray binding, fluorescence 635 nm; higher = more signal;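 also: printed compound slides probed with Chrdl2 protein at 4 µg/mL for 1 h at 4 C; score merges 667 nm emission intensity with signal to noise over three replicate slides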
[8] = biological target: Concanavalin-A (Canavalia ensiformis) (UniProt P02866); test: ConA small-molecule binders, primary screen, artefact control for SMM control protein annotation, biochemical, small-molecule microarray, Alexa647 label, 635 nm (AID 1127); conditions: ConA-A647 binding fluorescence, higher = more signal;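 also: z combines 667 nm emission intensity with signal-to-noise across three replicate slides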
[9] = anti-His antibody binders, primary screen, artefact control for SMM control protein annotation, biochemical, small-molecule microarray, 635 nm fluorescence (AID 1128); conditions: anti-His Alexa647 antibody binding, higher = more signal;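 also: score merges feature fluorescence with signal-to-noise for each printed compound spot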
[10] = system: Human papillomavirus type 1a E7 protein (residues 1-88); test: HPV1a E7 small-molecule binders, primary screen, biochemical, small-molecule microarray, residues 1-88, 635 nm (AID 1129); conditions: small-molecule microarray binding, fluorescence 635 nm; higher = more signal
[11] = biological target: Focal adhesion kinase 1 (Homo sapiens) (UniProt Q05397); test: small-molecule microarray binders of FAK, primary screen, biochemical, 635/667 nm fluorescence, BSA, DTT (AID 1130); conditions: PTK2 binding, 635 nm fluorescence, higher = more signal;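 also: composite of spot emission at 667 nm and signal to noise over triplicate slides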
[12] = system: Fibrinogen (Alexa647-labelled); test: fibrinogen binders on compound microarrays, profiling panel, artefact control for SMM control-protein annotation, biochemical, small-molecule microarray, 635/667 nm fluorescence (AID 1131); conditions: fibrinogen-A647 binding fluorescence, higher = more signal;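 also: z-score merges 667 nm fluorescence with per-spot signal-to-noise over triplicate slides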
[13] = biological target: Follistatin (Homo sapiens) (UniProt P19883); test: follistatin binders on small-molecule microarrays, primary screen, biochemical, small-molecule microarray, 635/667 nm fluorescence (AID 1132); conditions: FST binding, 635 nm fluorescence, higher = more signal
[14] = biological target: Fibroblast growth factor 2 (Homo sapiens) (UniProt P09038); test: FGF2 binders on small-molecule microarrays, primary screen, biochemical, small-molecule microarray, 635/667 nm fluorescence (AID 1133); conditions: small-molecule microarray binding, FGF2, fluorescence 635/667; higher = more signal
[15] = mitochondrial membrane potential change in A549 cells, profiling panel, cell-based, JC-1 fluorescence, basal, 24 h, 100 nL (AID 1138); conditions: higher = more signal;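 also: A549 lung adenocarcinoma cells under basal conditions with no added stimulus; test concentration not given here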
Lefty1 = Lefty1 binders on small-molecule microarrays, primary screen, biochemical, small-molecule microarray, 635/667 nm fluorescence (AID 1139); conditions: small-molecule microarray binding, fluorescence 635/667; higher = more signal
[16] = system: wheat germ agglutinin (Triticum aestivum), Alexa647-labelled; test: wheat germ agglutinin binders on compound microarrays, profiling panel, artefact control for SMM control-protein annotation, biochemical, small-molecule microarray, 635/667 nm fluorescence (AID 1140); conditions: WGA-A647 binding, 635 nm fluorescence, higher = more signal;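 also: score merges 667 nm feature emission with signal to noise over triplicate slides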
[17] = biological target: Luciferin 4-monooxygenase (Photinus pyralis) (UniProt P08659); test: firefly luciferase enzyme inhibitors, primary screen, biochemical, luminescence, purified enzyme, 2006 set (AID 1141); conditions: SteadyGlo luminescence, 30 min, higher = more signal, called active from +8 up or from −8 down;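 also: cell-free assay with purified firefly luciferase at 100 ng per well in PBS; test concentration not given here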
Sequence of Luciferin 4-monooxygenase (Photinus pyralis) (P08659 whole entry, looked up): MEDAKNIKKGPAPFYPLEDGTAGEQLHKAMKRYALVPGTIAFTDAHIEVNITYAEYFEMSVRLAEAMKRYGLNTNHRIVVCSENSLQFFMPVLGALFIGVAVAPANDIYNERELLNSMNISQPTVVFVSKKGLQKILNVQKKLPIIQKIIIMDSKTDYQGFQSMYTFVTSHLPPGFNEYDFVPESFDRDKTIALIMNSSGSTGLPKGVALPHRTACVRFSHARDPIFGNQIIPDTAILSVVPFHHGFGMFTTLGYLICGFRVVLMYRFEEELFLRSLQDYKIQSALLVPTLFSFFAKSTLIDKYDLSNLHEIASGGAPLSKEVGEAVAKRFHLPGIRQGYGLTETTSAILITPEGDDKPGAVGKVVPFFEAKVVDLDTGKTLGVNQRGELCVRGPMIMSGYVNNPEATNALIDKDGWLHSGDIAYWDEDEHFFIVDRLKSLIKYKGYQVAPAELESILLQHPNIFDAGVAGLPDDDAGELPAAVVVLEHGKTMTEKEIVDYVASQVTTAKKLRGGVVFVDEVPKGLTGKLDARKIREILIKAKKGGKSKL

Sequence of Focal adhesion kinase 1 (Homo sapiens) (Q05397 whole entry, looked up): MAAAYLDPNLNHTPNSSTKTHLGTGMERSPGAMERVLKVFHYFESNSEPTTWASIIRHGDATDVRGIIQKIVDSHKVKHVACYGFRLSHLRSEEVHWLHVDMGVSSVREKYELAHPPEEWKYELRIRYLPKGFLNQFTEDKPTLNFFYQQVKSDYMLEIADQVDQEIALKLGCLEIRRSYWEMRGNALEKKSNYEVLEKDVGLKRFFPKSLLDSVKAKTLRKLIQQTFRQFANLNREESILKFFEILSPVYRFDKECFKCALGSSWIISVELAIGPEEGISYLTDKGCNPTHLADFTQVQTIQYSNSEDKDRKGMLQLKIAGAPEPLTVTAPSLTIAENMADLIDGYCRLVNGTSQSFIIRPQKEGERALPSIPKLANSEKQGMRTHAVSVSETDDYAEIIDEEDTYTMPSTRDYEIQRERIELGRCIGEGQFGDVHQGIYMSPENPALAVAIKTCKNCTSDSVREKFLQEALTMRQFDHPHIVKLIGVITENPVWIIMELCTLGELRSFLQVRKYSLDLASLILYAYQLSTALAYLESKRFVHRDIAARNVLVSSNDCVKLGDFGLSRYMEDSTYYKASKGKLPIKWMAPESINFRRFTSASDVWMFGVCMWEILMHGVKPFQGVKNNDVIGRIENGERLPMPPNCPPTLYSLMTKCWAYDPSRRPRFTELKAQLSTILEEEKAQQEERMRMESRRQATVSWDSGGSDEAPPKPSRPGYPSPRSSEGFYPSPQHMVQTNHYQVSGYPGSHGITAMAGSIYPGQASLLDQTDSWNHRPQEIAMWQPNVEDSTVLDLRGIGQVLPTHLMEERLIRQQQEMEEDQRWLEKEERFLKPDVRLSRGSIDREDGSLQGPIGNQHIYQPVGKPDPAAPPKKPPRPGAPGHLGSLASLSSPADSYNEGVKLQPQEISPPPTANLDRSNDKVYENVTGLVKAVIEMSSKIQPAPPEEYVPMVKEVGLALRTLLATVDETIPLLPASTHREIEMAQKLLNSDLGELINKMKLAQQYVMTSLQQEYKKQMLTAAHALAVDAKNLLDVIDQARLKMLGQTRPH
Sequence of Albumin (Bos taurus) (P02769 whole entry, looked up): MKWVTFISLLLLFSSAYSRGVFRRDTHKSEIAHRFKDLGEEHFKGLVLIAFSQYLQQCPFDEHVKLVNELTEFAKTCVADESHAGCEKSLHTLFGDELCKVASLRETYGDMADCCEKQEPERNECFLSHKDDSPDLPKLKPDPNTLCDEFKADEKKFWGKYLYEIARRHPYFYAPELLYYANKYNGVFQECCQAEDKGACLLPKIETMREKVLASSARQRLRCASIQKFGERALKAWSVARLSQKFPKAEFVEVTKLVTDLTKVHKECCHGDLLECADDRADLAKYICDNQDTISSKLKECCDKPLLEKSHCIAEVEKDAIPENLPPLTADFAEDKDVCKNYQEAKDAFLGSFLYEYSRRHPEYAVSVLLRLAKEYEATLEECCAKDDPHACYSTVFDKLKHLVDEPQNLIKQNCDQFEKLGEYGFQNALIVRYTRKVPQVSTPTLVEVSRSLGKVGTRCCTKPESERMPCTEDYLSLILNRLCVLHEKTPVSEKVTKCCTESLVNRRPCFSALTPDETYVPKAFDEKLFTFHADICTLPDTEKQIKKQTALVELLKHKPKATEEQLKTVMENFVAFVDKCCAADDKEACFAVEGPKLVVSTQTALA
Sequence of Fibroblast growth factor 2 (Homo sapiens) (P09038 whole entry, looked up): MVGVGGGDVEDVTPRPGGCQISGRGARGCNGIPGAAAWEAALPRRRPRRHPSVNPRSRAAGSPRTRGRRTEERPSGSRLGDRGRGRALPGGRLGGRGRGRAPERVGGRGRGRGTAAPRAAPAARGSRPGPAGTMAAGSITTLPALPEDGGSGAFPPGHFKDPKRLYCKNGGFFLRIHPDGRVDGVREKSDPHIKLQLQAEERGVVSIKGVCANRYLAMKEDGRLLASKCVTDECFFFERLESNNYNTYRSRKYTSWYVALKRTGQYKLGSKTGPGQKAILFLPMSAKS
Sequence of Concanavalin-A (Canavalia ensiformis) (P02866 whole entry, looked up): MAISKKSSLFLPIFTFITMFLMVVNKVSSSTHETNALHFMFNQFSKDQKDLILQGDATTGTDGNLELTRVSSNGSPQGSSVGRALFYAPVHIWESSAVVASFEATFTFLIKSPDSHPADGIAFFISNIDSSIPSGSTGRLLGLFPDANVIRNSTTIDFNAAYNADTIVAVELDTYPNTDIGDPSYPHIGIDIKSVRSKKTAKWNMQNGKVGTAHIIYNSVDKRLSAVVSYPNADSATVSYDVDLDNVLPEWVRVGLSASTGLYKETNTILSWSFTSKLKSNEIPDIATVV
Sequence of Follistatin (Homo sapiens) (P19883 whole entry, looked up): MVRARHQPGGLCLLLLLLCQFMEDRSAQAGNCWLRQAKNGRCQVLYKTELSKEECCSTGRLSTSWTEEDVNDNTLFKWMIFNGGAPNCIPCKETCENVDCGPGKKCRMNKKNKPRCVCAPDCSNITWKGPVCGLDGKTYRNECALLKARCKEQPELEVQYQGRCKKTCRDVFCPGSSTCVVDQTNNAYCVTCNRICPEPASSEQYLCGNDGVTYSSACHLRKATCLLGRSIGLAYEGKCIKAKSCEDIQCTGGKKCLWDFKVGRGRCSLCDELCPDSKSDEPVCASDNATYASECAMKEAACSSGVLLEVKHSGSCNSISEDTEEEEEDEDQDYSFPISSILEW

SMILES | composite z-score (Albumin (Bos taurus)) | composite Z-score [1] | composite z-score [2] | composite z-score [3] | composite z-score [4] | composite z-score [5] | composite z-score [6] | composite z-score (Sam68 (KHDRBS1)) | composite z-score [7] | composite z-score [8] | composite z-score [9] | composite z-score [10] | composite z-score [11] | composite z-score [12] | composite z-score [13] | composite z-score [14] | z-score [15] | composite z-score (Lefty1) | composite z-score [16] | z-score [17]
COc1ccc([Si](C)(C)[C@@H]2[C@@H](CC(=O)N3CCC[C@H]3CO)O[C@]3(C(=O)N(Cc4ccc(I)cc4)c4ccccc43)[C@H]2C)cc1 | -1.32 | -0.36 (inactive) | -0.0328 | -0.0707 | -0.0226 | 0.713 | 0.147 | 1.32 | 1.06 | 1.19 | 1.14 | 0.989 | 0.178 | 0.584 | 1.34 | 1.56 | 1.05 | 1.12 | 1.07 | -0.765 (inactive)
C=C(CCCC)/C(=C/C[C@H](OC(=O)c1ccncc1)c1ccc(CO)o1)c1cnc2ccccc2c1 | 0.295 | -0.0961 (inactive) | 0.227 | -0.0942 | 0.84 | 0.368 | 0.0647 | 1.3 | 0.699 | 1.04 | 0.475 | 1.18 | 0.291 | 0.0311 | 1.38 | 0.722 | 1.45 | 1.38 | 1.28 | -2.94 (inactive)
CN(C)CCCC[C@@H]1NC(=O)[C@@H]2C[C@H](C(=O)NCCCCCNC(=O)CS)[C@H](c3cccc(OCCO)c3)N2C1=O | 0.786 | 1.6 (inactive) | -0.15 | -0.167 | 0.82 | 0.356 | 0.303 | 0.528 | 0.728 | 0.65 | 2.04 | 0.05 | 0.387 | 0.119 | 1.49 | 1.65 | 0.43 | 1.45 | 0.626 | -0.673 (inactive)
COC(=O)C1=CC(CCCO)=CC(C2CC2)N(Cc2cc3c(cc2Br)OCO3)C=C1C(=O)OC (stereo not given) | 1.01 | 0.305 (inactive) | 0.102 | 0.0247 | 0.92 | 2.44 | 1.65 | 1.3 | -0.547 | 1.07 | 2.68 | 0.86 | 0.149 | 0.931 | -0.107 | -0.3 | 1.27 | -0.648 | 1.4 | -1.24 (inactive)
COCCCNC(=O)[C@@]1(Cc2ccccc2CN=[N+]=[N-])COC(c2ccc(OCCCO)cc2)=N1 | 0.922 | 0.536 (inactive) | 0.248 | 0.0261 | 0.673 | 2.83 | 0.413 | 1.3 | -2.16 | 1.13 | 2.69 | 1.21 | 0.759 | 0.479 | 0.186 | -0.742 | 1.79 | -0.713 | 1.03 | -1.59 (inactive)
COC(=O)C(CC#Cc1ccc2c(c1)[C@]1(C(=O)N2)[C@H](c2ccccc2OCCO)N2[C@H](c3ccccc3)[C@H](c3ccccc3)OC(=O)[C@H]2[C@@H]1C(=O)N1CCCCCCC1)C(=O)OC | -0.314 | 8.74 (active) | 2.02 | 1.1 | 1.03 | 4.9 | 1.41 | 1.33 | 1.66 | 0.773 | 0.925 | 1.35 | 4.83 | 0.0834 | 1.56 | -0.0426 | 0.547 | 1.73 | 1.66 | -1.08 (inactive)
CC(C)(C)OC(=O)CC[C@@]12N=C(c3ccc(OCCCO)cc3)O[C@@H]1c1ccccc1CN(Cc1ccccc1)C2=O | -0.478 | 0.976 (inactive) | 0.0026 | -0.11 | 0.418 | 1.73 | -0.0961 | 1.31 | -0.0229 | 1.1 | 2.46 | 1.18 | 1.36 | 0.357 | 1.32 | 1.43 | 1.09 | 0.377 | 0.438 | -1.59 (inactive)
COc1ccc([Si](C)(C)[C@@H]2[C@@H](CCn3cc(CCO)nn3)O[C@]3(C(=O)N(Cc4ccc(N5C(=O)c6cccc7cccc5c67)cc4)c4ccccc43)[C@H]2C)cc1 | 0.651 | 0.722 (inactive) | 0.102 | -0.061 | 0.356 | 0.961 | 0.234 | 1.1 | 0.157 | 1.12 | 1.51 | 0.914 | 0.87 | 0.688 | 0.499 | 0.103 | -0.37 | 0.518 | 1.2 | -0.685 (inactive)
COC(=O)C(CC#Cc1ccc2c(c1)[C@]1(C(=O)N2)[C@H](C(=O)O)[C@H]2C(=O)O[C@H](c3ccccc3)[C@H](c3ccccc3)N2[C@@H]1c1ccc(OCCO)cc1)C(=O)OC | 0.956 | -0.908 (inactive) | 0.123 | -0.0333 | 0.703 | 2.07 | 0.279 | 1.3 | -0.756 | 1.2 | 0.479 | 1.24 | 0.918 | 0.812 | 0.0447 | 0.549 | -0.22 | 0.943 | 1.43 | -4.03 (inactive)
COc1ccc([Si](C)(C)[C@H]2[C@H](CC(=O)N(CCO)Cc3ccccc3)O[C@@]3(C(=O)N(Cc4cccc(N5C(=O)COc6ccccc65)c4)c4ccccc43)[C@@H]2C)cc1 | -1.06 | 0.616 (inactive) | 0.0961 | -0.118 | 0.462 | 1.69 | -0.045 | 0.897 | 0.81 | 1.06 | 1.11 | 0.965 | 1.45 | 0.147 | 1.05 | 1.52 | -0.0909 | 1.26 | 0.528 | -1.8 (inactive)
